According to PubChem BioAssay (Tox21):
Inconclusive results are not listed. The source made the active and inactive calls. Unless noted, calls follow the shape of the dose curve; as a rule, active = well fitted curve in the direction sought with a large enough effect in the repeat runs; inconclusive = weak or mixed curves; inactive = no such curve, though single readings can be large; an effect the other way counts as inactive or inconclusive.

Tests used:
[1] = qHTS assay to identify small molecule agonists of the farnesoid-X-receptor (FXR) signaling pathway - cell viability counter screen (AID 743218); also: % is scaled to controls: 0 for no effect and ±100 for the full control effect; nearly all actives have a fitted effect of over 45% in size
Procedure, shortened: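 After 16 h at 37 C with test compounds, FXR-bla HEK 293T cells were given LiveBLAzer B/G substrate for 2 h at RT and then CellTiter-Glo; luminescence was taken after 30 min.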

[2] = qHTS assay to identify small molecule antagonists of the farnesoid-X-receptor (FXR) signaling pathway - cell viability counter screen (AID 743221; active = well fitted cell-killing curve with a large enough effect in the repeat runs, not every such curve was filed as active; also: % is scaled to controls: 0 for no effect and ±100 for the full control effect; nearly all actives have a fitted effect of over 50% in size)
Procedure, shortened: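 Cytotoxicity counter screen run in the FXR-bla reporter wells: HEK 293T cells exposed to compound with 50 uM (final) chenodeoxycholic acid for 16 h, 37 C, then viability measured by CellTiter-Glo luminescence after 30 min, room temperature.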

[3] = biological target: Vitamin D3 receptor (Homo sapiens) (UniProt P11473); test: qHTS assay to identify small molecule antagonists of the vitamin D receptor (VDR) signaling pathway (AID 743223; active = well fitted inhibition curve with a large enough effect in the signal ratio in the repeat runs, not every such curve was filed as active; the % refers to the signal ratio; also: % is scaled to controls: 0 for no effect and ±100 for the full control effect)
Procedure, shortened: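 Antagonist mode: compound added to VDR-bla cells alongside agonist 1alpha,25-dihydroxyvitamin D3 (3 nM final), incubation 16 h at 37C. Read-out is LiveBLAzer FRET fluorescence, 2 h at room temperature.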

[4] = qHTS assay to identify small molecule agonists of the vitamin D receptor (VDR) signaling pathway - cell viability counter screen (AID 743224); also: series mostly up to about 63 µM; % is scaled to controls: 0 for no effect and ±100 for the full control effect; nearly all actives have a fitted effect of over 50% in size
Procedure, shortened: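 Here cell health was gauged by luminescent ATP detection (CellTiter-Glo, 30 min RT) in VDR-bla cells that had been incubated with test compounds for 16 h at 37C and 5% CO2.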

[5] = qHTS assay to identify small molecule antagonists of the vitamin D receptor (VDR) signaling pathway - cell viability counter screen (AID 743225); also: % is scaled to controls: 0 for no effect and ±100 for the full control effect; nearly all actives have a fitted effect of over 50% in size
Procedure, shortened: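 Cytotoxicity counter screen read by CellTiter-Glo luminescence (30 min, room temperature) in the same wells as the VDR-bla antagonist readout. HEK 293T VDR-UAS-bla cells had 16 h at 37C with compound and 3 nM (final) 1-alpha,25-dihydroxyvitamin D3, then 2 h with FRET substrate.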

[6] = qHTS assay to identify small molecule agonists of the NFkB signaling pathway - cell viability counter screen (AID 1159515; calls by dose curve; also: series mostly up to about 61 µM; % is scaled to controls: 0 for no effect and ±100 for the full control effect; nearly all actives have a fitted effect of over 55% in size)
Procedure, shortened: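 5 hr compound treatment of NFkB-bla ME-180 cells (2,000/well, seeded overnight beforehand), followed by reporter substrate for 1.5 hr. CellTiter-Glo added afterward; luminescence after 30 min RT.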

[7] = qHTS assay to identify small molecule agonists of the endoplasmic reticulum stress response signaling pathway (AID 1159516; active = well fitted activation curve with a large enough effect in the signal ratio in the repeat runs, not every such curve was filed as active; the % refers to the signal ratio; also: % is scaled to controls: 0 for no effect and ±100 for the full control effect)
Procedure, shortened: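 Reporter HeLa cells (ESRE-beta-lactamase) underwent 5 hr compound incubation at 37 C and 5% CO2 in quantitative HTS format. Detection followed 2 hr of FRET substrate loading at room temperature.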

[8] = qHTS assay to identify small molecule agonists of the endoplasmic reticulum stress response signaling pathway - cell viability counter screen (AID 1159517; calls by dose curve;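 also: HeLa cells carrying an ER stress response element beta-lactamase reporter; series mostly up to about 61 µM; % is scaled to controls: 0 for no effect and ±100 for the full control effect; nearly all actives have a fitted effect of over 50% in size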)
Procedure, shortened: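 HeLa cells carrying an ESRE-driven beta-lactamase reporter receive compound for 5 hr at 37 C. Cell viability is then gauged with CellTiter-Glo by luminescence, 30 min at room temperature.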

[9] = qHTS assay to identify small molecule antagonists of the retinoid-related orphan receptor gamma (ROR-gamma) signaling pathway - cell viability counter screen (AID 1159520)
Procedure, shortened: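 Cytotoxicity was read from cellular ATP (CellTiter-Glo luminescence) after 16 hr at 37 C with 1 uM doxycycline induction. The inducer was added 2 hr after compound transfer to Tet-on ROR gamma CHO cells.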

[10] = qHTS assay to identify small molecule agonists of the AP-1 signaling pathway (AID 1159526; calls by dose curve; also: % is scaled to controls: 0 for no effect and ±100 for the full control effect)
[11] = biological target: Retinoic acid receptor RXR-alpha (Homo sapiens) (UniProt P19793); test: qHTS assay to identify small molecule agonists of the RXR signaling pathway (AID 1159527; calls by dose curve; also: % is scaled to controls: 0 for no effect and ±100 for the full control effect; nearly all actives have a fitted effect of over 35% in size)
Procedure, shortened: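 Agonist-mode beta-lactamase reporter assay: HEK 293T RXR-alpha-UAS-bla cells treated 16 hr at 37 C with compounds, 9-cis retinoic acid as positive control. LiveBLAzer FRET substrate, 405 nm excitation, 460/530 nm emission.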

[12] = qHTS assay to identify small molecule agonists of the peroxisome proliferator-activated receptor delta (PPARd) signaling pathway - cell viability counter screen (AID 743211); also: % is scaled to controls: 0 for no effect and ±100 for the full control effect; nearly all actives have a fitted effect of over 55% in size
Procedure, shortened: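 Viability was measured as CellTiter-Glo luminescence (30 min, room temperature) in the same wells as the beta-lactamase readout. GeneBLAzer PPARd UAS-bla HEK293H cells received compound after 5 h plating and were incubated 17 h at 37 C.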

[13] = biological target: Peroxisome proliferator-activated receptor delta (Homo sapiens) (UniProt Q03181); test: qHTS assay to identify small molecule agonists of the peroxisome proliferator-activated receptor delta (PPARd) signaling pathway (AID 743212; calls by dose curve; also: % is scaled to controls: 0 for no effect and ±100 for the full control effect)
Procedure, shortened: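 HEK293H PPARd-bla cells; 5 h preincubation 37 C/5% CO2; compound (DMSO) 37 C; LiveBLAzer B/G FRET substrate 2 h RT; fluorescence intensity.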

[14] = qHTS assay to identify small molecule antagonists of the peroxisome proliferator-activated receptor delta (PPARd) signaling pathway - cell viability counter screen (AID 743213)
Procedure, shortened: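 HEK293H PPARd UAS-bla cells, 5 h pre-incubation, compound + L165041 300 nM final, 17 h 37 C; B/G FRET substrate 2 h RT; then CellTiter-Glo 30 min RT, luminescence.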

[15] = biological target: Peroxisome proliferator-activated receptor delta (Homo sapiens) (UniProt Q03181); test: qHTS assay to identify small molecule antagonists of the peroxisome proliferator-activated receptor delta (PPARd) signaling pathway (AID 743215; active = well fitted inhibition curve with a large enough effect in the signal ratio in the repeat runs, not every such curve was filed as active; the % refers to the signal ratio)
Procedure, shortened: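 With L165041 present at 300 nM final, compounds were incubated 17 h at 37 C on PPARd UAS-bla HEK293H cells. A FRET-based beta-lactamase substrate was then applied for 2 h at room temperature and fluorescence intensity recorded.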

[16] = biological target: Nuclear receptor ROR-gamma (Homo sapiens) (UniProt P51449); test: qHTS assay to identify small molecule antagonists of the retinoid-related orphan receptor gamma (ROR-gamma) signaling pathway (AID 1159521; also: nearly all actives have a fitted effect of over 50% in size; also: potency is read from the fitted curve at half-maximal effect)
Procedure, shortened: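 Antagonist read-out: drop in luminescence (ONE-Glo) from an RORE-LUC reporter in CHO cells with doxycycline-inducible ROR-gamma; 2 hr compound pretreatment, 1 uM doxycycline, 16 hr incubation at 37 C.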

[17] = qHTS assay to identify small molecule agonists of the AP-1 signaling pathway - cell viability counter screen (AID 1159525; calls by dose curve; also: nearly all actives have a fitted effect of over 55% in size)
Procedure, shortened: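 Luminescent ATP readout (Cell Titer Glo, 30 min RT), normalised to DMSO and tetra n-octyl ammonium bromide controls. Cells were ME-180 AP-1-bla in 0.5% dialyzed FBS Opti-MEM, with a 5 h, 37 °C compound exposure.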

[18] = biological target: Bile acid receptor (Homo sapiens) (UniProt Q96RI1); test: qHTS assay to identify small molecule antagonists of the farnesoid-X-receptor (FXR) signaling pathway (AID 743217; active = well fitted inhibition curve with a large enough effect in the signal ratio in the repeat runs, not every such curve was filed as active; the % refers to the signal ratio; also: % is scaled to controls: 0 for no effect and ±100 for the full control effect)
Procedure, shortened: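 In this cell-based antagonist screen, inhibition of CDCA-driven (50 uM final) UAS-beta-lactamase expression in HEK 293T cells was measured by FRET fluorescence following 16 h compound exposure at 37 °C.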

[19] = biological target: Bile acid receptor (Homo sapiens) (UniProt Q96RI1); test: qHTS assay to identify small molecule agonists of the farnesoid-X-receptor (FXR) signaling pathway (AID 743220; active = well fitted activation curve with a large enough effect in the signal ratio in the repeat runs, not every such curve was filed as active; the % refers to the signal ratio; also: % is scaled to controls: 0 for no effect and ±100 for the full control effect)
Procedure, shortened: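 Beta-lactamase reporter under UAS control in GeneBLAzer FXR HEK 293T cells (5000/well) measured with LiveBLAzer FRET substrate after 2 h at room temperature. Compound exposure lasted 16 h at 37C.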

[20] = biological target: Vitamin D3 receptor (Homo sapiens) (UniProt P11473); test: qHTS assay to identify small molecule agonists of the vitamin D receptor (VDR) signaling pathway (AID 743222; calls by dose curve; also: % is scaled to controls: 0 for no effect and ±100 for the full control effect)
Procedure, shortened: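 VDR-bla cells were seeded, left 4 h, treated with compounds in DMSO for 16 h, incubated 2 h at RT with B/G FRET substrate, and read for fluorescence.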

Sequence of Bile acid receptor (Homo sapiens) (Q96RI1 whole entry, looked up): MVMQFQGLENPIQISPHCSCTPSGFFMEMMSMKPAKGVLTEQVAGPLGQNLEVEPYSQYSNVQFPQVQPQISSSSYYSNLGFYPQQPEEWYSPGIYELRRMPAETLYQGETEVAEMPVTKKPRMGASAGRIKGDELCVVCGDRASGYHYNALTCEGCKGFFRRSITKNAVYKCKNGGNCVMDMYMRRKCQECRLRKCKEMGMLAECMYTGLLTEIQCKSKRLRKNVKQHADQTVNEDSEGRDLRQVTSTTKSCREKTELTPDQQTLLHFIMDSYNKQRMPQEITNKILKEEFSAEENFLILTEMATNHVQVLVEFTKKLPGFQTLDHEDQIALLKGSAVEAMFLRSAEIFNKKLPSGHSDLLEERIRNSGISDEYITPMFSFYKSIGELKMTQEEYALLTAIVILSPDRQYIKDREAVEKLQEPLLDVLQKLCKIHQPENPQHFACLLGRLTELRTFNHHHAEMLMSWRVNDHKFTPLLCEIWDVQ
Sequence of Vitamin D3 receptor (Homo sapiens) (P11473 whole entry, looked up): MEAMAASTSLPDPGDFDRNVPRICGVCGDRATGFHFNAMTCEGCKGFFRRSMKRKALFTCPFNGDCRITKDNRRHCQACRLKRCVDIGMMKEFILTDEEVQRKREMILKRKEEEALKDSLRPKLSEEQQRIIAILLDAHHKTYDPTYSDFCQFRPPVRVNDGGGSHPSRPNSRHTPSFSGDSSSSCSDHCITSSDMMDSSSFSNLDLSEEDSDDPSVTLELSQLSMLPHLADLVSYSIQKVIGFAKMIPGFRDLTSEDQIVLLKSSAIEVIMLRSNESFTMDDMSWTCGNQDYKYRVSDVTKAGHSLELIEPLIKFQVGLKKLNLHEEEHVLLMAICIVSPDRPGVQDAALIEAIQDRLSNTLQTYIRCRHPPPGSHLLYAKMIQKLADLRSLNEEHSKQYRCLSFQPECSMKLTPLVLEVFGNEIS
Sequence of Retinoic acid receptor RXR-alpha (Homo sapiens) (P19793 whole entry, looked up): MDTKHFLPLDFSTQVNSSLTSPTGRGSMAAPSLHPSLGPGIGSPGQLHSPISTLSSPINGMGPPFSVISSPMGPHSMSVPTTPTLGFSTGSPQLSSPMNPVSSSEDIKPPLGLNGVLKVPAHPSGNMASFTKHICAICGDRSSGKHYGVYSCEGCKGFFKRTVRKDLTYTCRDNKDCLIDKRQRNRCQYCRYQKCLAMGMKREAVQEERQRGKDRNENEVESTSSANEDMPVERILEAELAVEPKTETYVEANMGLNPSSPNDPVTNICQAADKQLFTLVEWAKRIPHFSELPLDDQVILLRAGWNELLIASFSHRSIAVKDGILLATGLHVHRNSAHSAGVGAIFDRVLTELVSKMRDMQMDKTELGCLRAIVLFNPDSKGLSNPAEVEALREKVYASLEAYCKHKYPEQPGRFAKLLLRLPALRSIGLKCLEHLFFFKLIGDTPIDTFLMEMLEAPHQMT
Sequence of Peroxisome proliferator-activated receptor delta (Homo sapiens) (Q03181 whole entry, looked up): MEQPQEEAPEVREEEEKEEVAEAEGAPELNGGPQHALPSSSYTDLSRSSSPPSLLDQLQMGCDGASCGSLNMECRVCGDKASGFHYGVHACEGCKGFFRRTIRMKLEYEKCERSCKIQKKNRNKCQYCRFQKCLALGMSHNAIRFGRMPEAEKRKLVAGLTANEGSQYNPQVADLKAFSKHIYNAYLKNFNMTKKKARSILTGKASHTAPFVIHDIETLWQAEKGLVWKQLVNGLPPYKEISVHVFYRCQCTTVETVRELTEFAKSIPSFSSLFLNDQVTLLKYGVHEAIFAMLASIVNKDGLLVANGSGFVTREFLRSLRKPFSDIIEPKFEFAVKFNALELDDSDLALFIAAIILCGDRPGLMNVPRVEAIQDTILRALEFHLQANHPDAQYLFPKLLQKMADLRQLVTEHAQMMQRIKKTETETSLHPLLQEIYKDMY

Cc1ccc(C(=O)c2ccc(CC(=O)O)n2C)cc1
inactive: outcome [1] | outcome [2] | outcome [3] | outcome [4] | outcome [5] | outcome [6] | outcome [7] | outcome [8] | outcome [9] | outcome [10] | Potency [11]

O=S(=O)(O)c1cccc2ccccc12
inactive: outcome [12] | outcome [13] | outcome [14] | outcome [15] | outcome [2] | outcome [4] | outcome [6] | outcome [8] | outcome [9] | Potency [16] | outcome [17] | outcome [10] | Potency [11]

CNCCO
inactive: outcome [12] | outcome [13] | outcome [14] | outcome [15] | outcome [18] | outcome [19] | outcome [2] | outcome [4] | outcome [5] | outcome [7] | outcome [8] | outcome [9] | Potency [16] | outcome [17] | outcome [10] | Potency [11]

O=S(=O)(O)c1cccc(S(=O)(=O)O)c1
inactive: outcome [12] | outcome [13] | outcome [2] | outcome [5] | outcome [6] | outcome [7] | outcome [8] | outcome [9] | outcome [17] | outcome [10]

CC(C)(N)C#N
inactive: outcome [12] | outcome [13] | outcome [15] | outcome [1] | outcome [2] | outcome [4] | outcome [5] | outcome [6] | outcome [8] | outcome [9] | Potency [16] | outcome [17] | outcome [10] | Potency [11]

CCN(C=O)CC
inactive: outcome [12] | outcome [14] | outcome [18] | outcome [1] | outcome [19] | outcome [2] | outcome [4] | outcome [5] | outcome [6] | outcome [8] | outcome [9] | Potency [16] | outcome [17] | outcome [10] | Potency [11]

CCC(C(=O)NC(=O)NC(C)=O)c1ccccc1 (stereo unspecified)
inactive: outcome [12] | outcome [1] | outcome [2] | outcome [4] | outcome [5] | outcome [6] | outcome [8] | outcome [9] | Potency [16] | outcome [17] | outcome [10] | Potency [11]

NC(=O)N[C@@H](CCC(=O)O)C(=O)O
inactive: outcome [12] | outcome [13] | outcome [15] | outcome [18] | outcome [1] | outcome [19] | outcome [2] | outcome [20] | outcome [4] | outcome [5] | outcome [6] | outcome [8] | outcome [9] | Potency [16] | outcome [17] | outcome [10] | Potency [11]

[Ca+2]
inactive: outcome [13] | outcome [14] | outcome [15] | outcome [2] | outcome [20] | outcome [4] | outcome [6] | outcome [8] | outcome [9] | Potency [16] | outcome [17] | outcome [10] | Potency [11]

CC(C)(C#N)Nc1nc(Cl)nc(NC2CC2)n1
inactive: outcome [12] | outcome [13] | outcome [14] | outcome [15] | outcome [18] | outcome [1] | outcome [19] | outcome [2] | outcome [20] | outcome [5] | outcome [6] | outcome [7] | outcome [8] | outcome [9] | outcome [10] | Potency [11]

CN1CC(=O)N/C1=N/C(=O)Nc1cccc(Cl)c1
inactive: outcome [12] | outcome [14] | outcome [1] | outcome [2] | outcome [20] | outcome [3] | outcome [4] | outcome [5] | outcome [6] | outcome [8] | outcome [9] | Potency [16] | outcome [17] | outcome [10] | Potency [11]

COc1cccc(OC)c1C(=O)N[C@@H]1C(=O)N2[C@@H]1SC(C)(C)[C@@H]2C(=O)O
inactive: outcome [12] | outcome [14] | outcome [1] | outcome [2] | outcome [20] | outcome [3] | outcome [4] | outcome [5] | outcome [6] | outcome [8] | outcome [9] | Potency [16] | outcome [10] | Potency [11]

CCN[C@H]1C[C@H](C)S(=O)(=O)c2sc(S(N)(=O)=O)cc21
inactive: outcome [12] | outcome [14] | outcome [18] | outcome [1] | outcome [19] | outcome [2] | outcome [3] | outcome [5] | outcome [6] | outcome [8] | outcome [9] | Potency [16] | outcome [17] | outcome [10] | Potency [11]

CCCC(=O)O[C@]1(C(=O)CC)CC[C@H]2[C@@H]3CCC4=CC(=O)CC[C@]4(C)[C@H]3[C@@H](O)C[C@@]21C
inactive: outcome [14] | outcome [15] | outcome [1] | outcome [2] | outcome [4] | outcome [6] | outcome [8] | outcome [9] | outcome [17] | outcome [10] | Potency [11]
active: Potency [16] 10.6 µM

CN1CCN(c2cc3c(nn2)Oc2ccccc2N3C)CC1
inactive: outcome [12] | outcome [13] | outcome [14] | outcome [15] | outcome [1] | outcome [2] | outcome [3] | outcome [4] | outcome [6] | outcome [8] | activity, negative = cytotoxicity [9] 0.179% [at 19 µM] | activity change, negative = inhibition [16] 55.1% [at 19 µM] | viability change, negative = cytotoxic [17] 4.25% [at 15.8 µM] | activation [10] 0.803% [at 15.8 µM] | activation [11] 10.7% [at 15.8 µM]

CC1=NS(=O)(=O)c2cc(Cl)ccc2N1
inactive: outcome [12] | outcome [13] | outcome [14] | outcome [15] | outcome [2] | outcome [5] | outcome [6] | outcome [8] | outcome [9] | Potency [16] | outcome [17] | outcome [10] | Potency [11]

O=C(O)c1cc(C(=O)O)cc(C(=O)O)c1
inactive: outcome [12] | outcome [13] | outcome [14] | outcome [15] | outcome [1] | outcome [2] | outcome [20] | outcome [4] | outcome [5] | outcome [6] | outcome [8] | outcome [9] | Potency [16] | outcome [10] | Potency [11]

Cc1cc(C)c(N=Nc2c(O)c(S(=O)(=O)O)cc3cc(S(=O)(=O)O)ccc23)cc1C
inactive: activity change, negative = cytotoxicity [12] -0.611% [at 5.95 µM] | activation [13] 6.93% [at 5.95 µM] | ratio activity, negative = inhibition [15] 0.853% [at 6.26 µM] | viability change, negative = cytotoxic [1] 0.0024% [at 5.95 µM] | activity change, negative = cytotoxicity [2] 0.502% [at 5.95 µM] | activity change, negative = inhibition [3] -3.01% [at 6.95 µM] | activity change, negative = cytotoxicity [4] -8.28% [at 5.95 µM] | viability change, negative = cytotoxic [5] 8.22% [at 6.95 µM] | activity, negative = cytotoxic [6] -2.06% [at 6.95 µM] | activity change, negative = cytotoxicity [8] 9.59% [at 6.95 µM] | activity, negative = cytotoxicity [9] -7.94% [at 8.39 µM] | activity change, negative = inhibition [16] -3.58% [at 8.39 µM] | viability change, negative = cytotoxic [17] -9.8% [at 6.97 µM] | activation [10] 6% [at 6.97 µM] | activation [11] 2.6% [at 6.98 µM]
